Data published in the supplement of paper PMC10981050.
Values joined by “and” are separate entries in the source; they are usually repeats but may differ in a detail not shown here. Equal values may be shown once. Where a name gives a salt, the structure may show the parent alone.

Tests used:
Assay in all cases: cell viability relative to vehicle control; higher = less cytotoxic
Settings in all cases: 10 µM
K562 = system: K562
Procedure, shortened: (§1)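 Four leukaemia lines, as CRISPR-edited mutant clones and isogenic wild-type clones, were tested against Selleck bioactive, kinase and epigenetic probe libraries after removal of identity-inconsistent compounds. Cells were exposed to a single 10 µM dose for 48 h, and CellTiter-Glo luminescence was then read. Viability was calculated relative to the on-plate vehicle control.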

MARIMO = system: MARIMO
Procedure, shortened: as §1

MOLM14 = system: MOLM14
Procedure, shortened: as §1

OCI-AML2 = system: OCI-AML2
Procedure, shortened: as §1

SMILES | cell viability (K562; SRSF2 genotype: SRSF2 P95H/wt) | cell viability (K562; SRSF2 genotype: SRSF2 wt/wt) | cell viability (MARIMO; SRSF2 genotype: SRSF2 P95H/wt) | cell viability (MARIMO; SRSF2 genotype: SRSF2 wt/wt) | cell viability (MOLM14; SRSF2 genotype: SRSF2 P95H/wt) | cell viability (MOLM14; SRSF2 genotype: SRSF2 wt/wt) | cell viability (OCI-AML2; SRSF2 genotype: P95H/wt) | cell viability (OCI-AML2; SRSF2 genotype: wt/wt)
O=C1OC(COc2ccccc2[N+](=O)[O-])CC1Cc1ccccc1 (stereo not drawn) | 95.1% and 98.1% | 101% | 93.5% | 103% | 108% | 106% | 117% | 103%
Cn1c(-c2ccccc2C(F)(F)F)nnc1C12CCC(c3noc(C4CC(F)(F)C4)n3)(CC1)CC2 | 87.3% and 92.5% | 84.7% | 88% | 99.8% | 79.8% | 87.7% | 99% | 94.8%
CCOC(=O)C=P(c1ccccc1)(c1ccccc1)c1ccccc1 [Ethyl (triphenylphosphoranylidene) acetate] | 96.8% and 92.7% | 98.4% | 90% | 99.2% | 84.5% | 93% | 90.2% | 84.8%
CCCCCCCCC/C(=C\C1=C(C)C(=O)C(OC)=C(OC)C1=O)C(=O)O | 106% and 100% | 99.4% | 112% | 105% | 94.2% | 102% | 108% | 107%
c1ccc(Cn2c(-c3ccc(OCC(C4CCNCC4)n4c(-c5ccccc5)nc5ccccc54)cc3)nc3ccccc32)cc1 (stereo not drawn) [Deltarasin] | 0.43% and 0.39% | 0.44% | 0.34% | 0.33% | 0.28% | 0.28% | 0.24% | 0.3%
C=C[C@@](C)(/C=C/c1ccc(O)cc1)CCC=C(C)C [Bakuchiol] | 98.5% and 98.7% | 95.3% | 87.8% | 83% | 87.3% | 90.1% | 83.1% | 81.6%
c1ccc(-c2ccc(C(c3ccccc3)n3ccnc3)cc2)cc1 (stereo not drawn) [Bifonazole] | 82.3% and 83.9% | 79.7% | 81.4% | 87.7% | 84.5% | 94.2% | 83.9% | 82.7%
CN1CCc2nc(C(=O)N[C@@H]3C[C@@H](C(=O)N(C)C)CC[C@@H]3NC(=O)C(=O)Nc3ccc(Cl)cn3)sc2C1 [Edoxaban] | 98.2% and 93.3% | 92.5% | 95.7% | 102% | 99.4% | 95.6% | 92.9% | 100%
COc1cc2oc(=O)ccc2cc1O [Isoscopoletin] | 95.2% and 95.4% | 96.4% | 95.6% | 94.7% | 104% | 97.2% | 97.1% | 93.8%
NS(=O)(=O)Cc1noc2ccccc12 [Zonisamide] | 90.4% and 88.2% | 89.5% | 85% | 98% | 91.8% | 90.3% | 84.7% | 95.2%
O=S(=O)(O)c1ccc2cc(N=Nc3cc(S(=O)(=O)O)c4cccnc4c3O)ccc2c1 | 95.9% and 96.5% | 89% | 93.5% | 107% | 96.9% | 95.2% | 88.5% | 94.5%
CN(C)c1cccc(-c2c3c(=O)n(-c4ccccc4Cl)[nH]c3cc(=O)n2C)c1 | 100% and 98.2% | 101% | 109% | 126% | 104% | 99.7% | 101% | 114%
O=C1C[C@@H](c2ccccc2)Oc2cc(O)cc(O)c21 [Pinocembrin] | 91.6% and 92.5% | 95.4% | 96.4% | 99.8% | 109% | 112% | 95.1% | 87.8%
C[C@]1(COc2ccc(N3CCC(Oc4ccc(OC(F)(F)F)cc4)CC3)cc2)Cn2cc([N+](=O)[O-])nc2O1 [Delamanid] | 97.1% and 93.5% | 93.5% | 94.6% | 100% | 94.9% | 101% | 83.8% | 88.6%
CCCCN1CCCCC1C(=O)Nc1c(C)cccc1C (stereo not drawn) [Bupivacaine hydrochloride (Marcain)] | 92% and 102% | 98.8% | 97.7% | 103% | 98.5% | 102% | 100% | 104%
Nc1ncnc2c1ncn2C1CC(O)C(CO)O1 (stereo not drawn) [2'-Deoxyadenosine monohydrate] | 113% and 106% | 105% | 96.4% | 94.5% | 102% | 99.6% | 95.5% | 96.5%
Cc1cc(C)nc(NS(=O)(=O)c2ccc(N)cc2)n1 [Sulfamethazine] | 108% and 111% | 108% | 105% | 109% | 110% | 110% | 119% | 96.2%
COc1cc2c(cc1OC)[C@@H]1Cc3ccc(OC)c(OC)c3CN1CC2 [Rotundine] | 87.8% and 98.4% | 101% | 98.2% | 91.1% | 94% | 95.2% | 95.1% | 90.4%

SMILES | cell viability (K562; SRSF2 genotype: SRSF2 P95H/wt) | cell viability (K562; SRSF2 genotype: SRSF2 wt/wt) | cell viability (MARIMO; SRSF2 genotype: SRSF2 P95H/wt) | cell viability (MARIMO; SRSF2 genotype: SRSF2 wt/wt) | cell viability (MOLM14; SRSF2 genotype: SRSF2 P95H/wt) | cell viability (MOLM14; SRSF2 genotype: SRSF2 wt/wt) | cell viability (OCI-AML2; SRSF2 genotype: P95H/wt) | cell viability (OCI-AML2; SRSF2 genotype: wt/wt)
NC(=O)c1noc([C@H](CCCC2CCCCC2)CC(=O)NO)n1 | 92.1% and 88.7% | 83.8% | 61.7% | 68.3% | 76.3% | 80.6% | 15.1% | 40.7%
CC(C)[C@H](N)C(=O)OCC(CO)OCn1cnc2c(=O)nc(N)[nH]c21 (stereo partly drawn) [Valganciclovir Hydrochloride] | 86.3% and 81.6% | 83.1% | 90.7% | 84.8% | 87.2% | 88.3% | 77% | 89.2%
CCOc1ccc(Cc2cc([C@]34OC[C@](CO)(O3)[C@@H](O)[C@H](O)[C@H]4O)ccc2Cl)cc1 [Ertugliflozin] | 104% and 95.2% | 104% | 104% | 101% | 103% | 102% | 104% | 113%
CC[C@H]1OC(=O)[C@H](C)[C@@H](O[C@H]2C[C@@](C)(OC)[C@@H](O)[C@H](C)O2)[C@H](C)[C@@H](O[C@@H]2O[C@H](C)C[C@H](N(C)C)[C@H]2O)[C@](C)(O)C[C@@H](C)C(=O)[C@H](C)[C@@H](O)[C@]1(C)O [Erythromycin thiocyanate] | 97.3% and 94.2% | 94.6% | 82.7% | 91.9% | 87.9% | 89.1% | 87% | 90.1%
Cc1ccc(-c2cc(C(F)(F)F)nn2-c2ccc(S(N)(=O)=O)cc2)cc1 [Celecoxib] | 94.3% and 106% | 94.1% | 99.1% | 104% | 101% | 101% | 122% | 96.5%
COc1ccc(COc2cc3oc(=O)c4cc(C(C)O)ccc4c3cc2OC)cc1 (stereo not drawn) [Palomid 529] | 101% and 111% | 104% | 105% | 103% | 102% | 101% | 106% | 97.2%
CN1CC(=O)N2[C@H](c3ccc4c(c3)OCO4)c3[nH]c4ccccc4c3C[C@@H]2C1=O [Tadalafil (Cialis)] | 101% and 99.7% | 106% | 98.5% | 105% | 97.3% | 99.8% | 103% | 108%
Nc1c(Br)cc(Br)cc1CN[C@H]1CC[C@H](O)CC1 [Ambroxol] | 97.6% and 99.3% | 98.9% | 96.2% | 96.7% | 101% | 102% | 104% | 112%
Cn1cc(-c2ccc3nnc(Sc4ccc5ncccc5c4)n3n2)cn1 | 92% and 94.2% | 96.6% | 90% | 101% | 98% | 99% | 98% | 94.3%
C=CC(=O)Nc1cc(Nc2nccc(-n3cc(CN(C)C)c(-c4ccccc4)n3)n2)c(OC)cc1N1CCOCC1 | 85.6% and 94.6% | 84.8% | 76.5% | 80.2% | 74.2% | 75.5% | 63.9% | 63.3%
N[C@@H](CS)C(=O)O [L-Cysteine HCl] | 87.6% and 82.9% | 82.4% | 89% | 97.7% | 89.1% | 87.8% | 89.1% | 94.3%
O=C(COc1cccc2c(=O)[nH]ccc12)c1ccccc1 | 89.7% and 93.9% | 98.9% | 94.6% | 88.4% | 102% | 98.5% | 88% | 84.1%
CC(C)(O)CNc1ncc(-c2ccnc(Nc3ccnc(Cl)c3)n2)c(CC2CC2)n1 | 41.9% and 40.5% | 36.9% | 39.5% | 41.2% | 8.93% | 9.79% | 5.49% | 12.8%
CN(C)C(=O)Nc1cccc(-c2ccc(N(C)C)cc2)c1 [Atglistatin] | 90.1% and 82.6% | 91.3% | 91.4% | 99.9% | 96.8% | 92.4% | 92.7% | 89.2%
CC#CCn1c(N2CCC[C@@H](N)C2)nc2c1c(=O)n(Cc1nc(C)c3ccccc3n1)c(=O)n2C [Linagliptin (BI-1356)] | 99% and 103% | 103% | 98% | 97% | 101% | 106% | 110% | 93.6%
C=C1C[C@@]23CC[C@H]4[C@@](C)(CCC[C@@]4(C)C(=O)O[C@@H]4O[C@H](CO)[C@@H](O)[C@H](O)[C@H]4O)[C@@H]2CC[C@]1(O[C@@H]1O[C@H](CO)[C@@H](O)[C@H](O)[C@H]1O)C3 [Rubusoside] | 100% and 97.7% | 101% | 110% | 104% | 104% | 103% | 104% | 114%
CCCCCOC(=O)Nc1nc(=O)n([C@@H]2O[C@H](C)[C@@H](O)[C@H]2O)cc1F [Capecitabine (Xeloda)] | 102% and 99.8% | 104% | 99.7% | 108% | 101% | 101% | 92.8% | 99.2%
CC(C)(C)c1cc(C(C)(C)C)c(NC(=O)c2c[nH]c3ccccc3c2=O)cc1O [Ivacaftor (VX-770)] | 79.4% and 75.5% | 76.1% | 101% | 111% | 85.7% | 87.5% | 91.7% | 86%
